Several values for one entry are separate records, joined by “and”; a condition that tells them apart may be missing. Identical values can stand only once. This is part of a sample that, as a whole, favours compounds with a hit. Of some 83,000 tested, about 20% had one in any assay.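 A percent growth of 40 corresponds to 60% growth inhibition; 0 means no net growth; -100 means all cells died. Active threshold: below 10.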 Activity calls are given as the source filed them.
system: MDA-MB-468 breast; assay: NCI-60 one-dose screen, 48 h (100 = growth as untreated, 0 = no growth, -100 = all killed); settings: 10 µM unless noted
Description: Growth inhibition of the MDA-MB-468 human Breast tumor cell line is measured as a screen for anti-cancer activity. Cells are grown in 96 well plates and exposed to the test compound for 48 hours. Compounds are tested at a single concentration, which is 10^-5 M for most compounds. The reported endpoint is percent growth (GI% or GIPRCNT), where numbers from 0 - 100% represent growth inhibition, and numbers from -100% - 0 represent cell death. For example, a value of 40 represents 60% growth inhibition. A value of 0 means no net growth occurred over the course of the experiment. A value of -40 indicates 40% of cells at the beginning of the experiment died by the end of the experiment. A value of -100 means all cells are dead at the end of the experiment.
NCI-60 Human Tumor Cell Lines Screen was performed using the standard one-dose NCI protocol, which is described in more detail at https://dtp.cancer.gov/discovery_development/nci-60/default.htm.
Compounds with GIPRCNT values below 10 were considered active. Activity score was based on GIPRCNT using the following formula: […]
Score is 0 for GIPRCNT values of 100 or above, 50 for GIPRCNT values of 0, and 100 for GIPRCNT values of -100.

**Q.** For O=[N+]([O-])/C=C/c1ccc([N+](=O)[O-])cc1, which growth is on record?
**A.** 77.7% (inactive)

**Q.** Which growth does the source give for ClCCN(CCCl)c1ccc(/C=N\N=C\c2ccc(N(CCCl)CCCl)cc2)cc1 here?
**A.** 50% (inactive)

**Q.** Which growth does the source give for CC12CCC3C(CCC4Cc5[nH]c6ccccc6c5CC43C)C1CCC2O (stereo not given) here?
**A.** 29.3% (inactive)

**Q.** With O=[N+]([O-])c1cc(I)cc([N+](=O)[O-])c1 as the compound, how does the growth read?
**A.** 88.2% (inactive)

**Q.** How did the growth turn out when C/C=C/CC(C)C(O)[C@H](NC(=O)[C@@H]1CCCN1C(=O)C(C)(C)NC(=O)CCCCCCCCC)C(=O)N[C@@](C)(CC)C(=O)N[C@@H](CCC(N)=O)C(=O)N[C@H](CCC(N)=O)C(=O)NC(C)(C)C(=O)N[C@@](C)(CC)C(=O)N[C@@H](CCC(N)=O)C(=O)N[C@H](CC(C)C)C(=O)N[C@H](CO)CC(C)C (stereo not given in full) was run?
**A.** 99.2% (inactive) and -78.2% (active)

**Q.** With Cc1ccc(C(=O)C2CN(C)CCC2(O)c2ccc(C)cc2)cc1 (stereo not given) as the compound, how does the growth read?
**A.** 119% (inactive)

**Q.** How did the growth turn out when NCCc1cc(O)c(O)cc1O was run?
**A.** 96.2% (inactive)

**Q.** Which growth does the source give for CCC(CC)CC1(C)CC2(C)CCOC2OO1 (stereo not given) here?
**A.** 110% (inactive)

**Q.** With COc1ccccc1/C=C/[N+](=O)[O-] as the compound, how does the growth read?
**A.** 22.6% (inactive)

**Q.** O=C(O)C1C(C(=O)O)C2(Cl)C(Cl)=C(Cl)C1(Cl)C2(Cl)Cl.[Hg] (stereo not given) was tested. Which growth did it give?
**A.** 58.4% (inactive)

**Q.** Which growth does the source give for NC(Cc1ccccc1)c1ccccc1 (stereo not given) here?
**A.** 107% (inactive) and 105% (inactive)

**Q.** Which growth does the source give for CC12CCC3C4CCC(=O)C=C4CCC3C1CC1CC(=O)OC12 (stereo not given) here?
**A.** 102% (inactive)

**Q.** For CC1=C2C(=C[C@@](C)(COC(=O)c3ccc(S(=O)(=O)F)cc3)[C@@H]2O)C(=O)[C@](C)(O)C12CC2, which growth is on record?
**A.** -78.8% (active)

**Q.** COc1ccc2nc(NC(=O)COc3cc(/C=C\c4cc(OC)c(OC)c(OC)c4)ccc3OC)sc2c1 was tested. Which growth did it give?
**A.** -5.6% (active)

**Q.** How did the growth turn out when C[C@@H]1C[C@H]2C(=O)O[C@@H](C)C(NC(=O)[C@H](Cc3cc(F)cc(F)c3)NC(=O)Nc3ccc(OS(=O)(=O)F)cc3)C(=O)N3CCC[C@H]3C(=O)N3CCO[C@H](C)[C@H]3C(=O)N[C@@H](CO)C(=O)N2C1 (stereo not given in full) was run?
**A.** -7.29% (active)

**Q.** O=[P+](O)c1ccccc1 was tested. Which growth did it give?
**A.** 114% (inactive)

**Q.** Which growth does the source give for C[C@]12CCc3sc(NCCc4ccccc4)nc3C1=CC[C@@H]1[C@@H]2CC[C@]2(C)C(=O)CC[C@@H]12 here?
**A.** 32.9% (inactive)

**Q.** Which growth does the source give for [Au+].[N-]=C=O.c1ccc(CN2[CH-]N(Cc3ccccc3)C(c3ccccc3)=C2c2ccccc2)cc1 here?
**A.** 72.7% (inactive)

**Q.** For CC1=CC(=Nc2ccc(N(CCCl)CCCl)cc2)C=C(C)C1=O, which growth is on record?
**A.** -66.3% (active)

**Q.** How did the growth turn out when CC/C(=C(\c1ccc(OCCN2CCOCC2)cc1)c1ccc(OC(=O)Cc2ccccc2)cc1)c1ccc(Cl)cc1 was run?
**A.** 104% (inactive)

**Q.** For COc1ccc(/C=C\c2cc(OC)c(OC)c(OC)c2)cc1OCC(=O)Nc1nc2ccc(F)cc2s1, which growth is on record?
**A.** 37.3% (inactive)

**Q.** Which growth does the source give for CC(=O)O[C@H]1CCC2C3CCC4=C/C(=N/O)CCC4(C)C3CCC21C (stereo not given in full) here?
**A.** 97.7% (inactive)

**Q.** Oc1cc(N2CC2)c(O)cc1N1CC1 was tested. Which growth did it give?
**A.** -62.7% (active)

**Q.** CC(=O)O[C@H]1C[C@@H]2OC3C=C(C)CCC3(C)[C@@]1(C)[C@@]21CO1 (stereo not given in full) was tested. Which growth did it give?
**A.** -26.7% (active) and -40.4% (active)

**Q.** Which growth does the source give for O=S(=O)(F)c1ccc(Cl)cc1 here?
**A.** 121% (inactive)

**Q.** CC[C@]12C=CCN3CC[C@@]4(c5ccc(OC)cc5N(C)[C@H]4[C@@](O)(C(=O)OC)[C@@H]1OC(=O)CCCC[P+](C1CCCCC1)(C1CCCCC1)C1CCCCC1)[C@@H]32 was tested. Which growth did it give?
**A.** -79% (active)

**Q.** Nc1cccc(CC(=O)Nc2ccc(S(=O)(=O)F)cc2)c1 was tested. Which growth did it give?
**A.** 90.2% (inactive)

**Q.** For CC[C@H](C)[C@H](NC(=O)C12CC(NC)(C1)C2)C(=O)N(C)[C@H](C[C@@H](OC(C)=O)c1nc(C(=O)N[C@@H](Cc2ccccc2)C[C@H](C)C(=O)OC)cs1)C(C)C, which growth is on record?
**A.** -8.32% (active)

**Q.** Which growth does the source give for O=C(N/N=C/c1ccc(N(CCCl)CCCl)cc1)c1cc(=O)[nH]c(=O)[nH]1 here?
**A.** -0.0833% (active)

**Q.** For C1CNC2CCCC2C1 (stereo not given), which growth is on record?
**A.** 97.4% (inactive)

**Q.** Which growth does the source give for CC[C@H](C)[C@H](NC(=O)Nc1ccccc1)C(=O)N(C)[C@H](C[C@@H](OC(C)=O)c1nc(C(=O)N[C@@H](Cc2ccccc2)C[C@H](C)C(=O)OC)cs1)C(C)C here?
**A.** -1.4% (active)

**Q.** With C/C=C/CC(C)C(O)[C@H](NC(=O)[C@@H]1CCCN1C(=O)C(C)(C)NC(=O)CCCCCCC)C(=O)N[C@@](C)(CC)C(=O)N[C@@H](CCC(N)=O)C(=O)N[C@H](CCC(N)=O)C(=O)NC(C)(C)C(=O)NC(C)(C)C(=O)N[C@@H](CCC(N)=O)C(=O)N[C@H](CC(C)C)C(=O)N[C@H](CO)CC(C)C (stereo not given in full) as the compound, how does the growth read?
**A.** 106% (inactive) and -55.5% (active)

**Q.** For CC1[C@H](C)OC(=O)CC(O)CC(O)CC(O)CCC(O)C(O)C[C@]2(O)CC(O)C(C(=O)O)C(CC(OC3O[C@H](C)[C@@H](O)[C@H](N)[C@@H]3O)/C=C/C=C/C=C/C=C/CC/C=C/C=C/[C@H](C)[C@H]1O)O2 (stereo not given in full), which growth is on record?
**A.** 108% (inactive)

**Q.** O=C(Nc1ccc(O)cc1)C(Cl)(Cl)Cl was tested. Which growth did it give?
**A.** 95.2% (inactive)

**Q.** COc1ccc2c(c1)c(-c1nc(-c3c[nH]c4ncccc34)cs1)cn2CCCCN1CCOCC1 was tested. Which growth did it give?
**A.** 39.3% (inactive)

**Q.** How did the growth turn out when CN=C(NN)NN was run?
**A.** 112% (inactive)

**Q.** How did the growth turn out when O=S(=O)(Cl)c1ccccc1 (tested in a mixture with another compound) was run?
**A.** 98.6% (inactive)

**Q.** How did the growth turn out when CC[C@H](C)[C@H](NC(=O)[C@H]1CCCCN1C)C(=O)N(C)[C@H](C[C@@H](OC(C)=O)c1cccc(C(=O)N[C@@H](Cc2ccccc2)C[C@H](C)C(=O)OC)n1)C(C)C was run?
**A.** 40.9% (inactive)

**Q.** CC12CCC(O)CC1=CCC1C2CCC2(C)C(O)CCC12 (stereo not given) was tested. Which growth did it give?
**A.** 99.4% (inactive)

**Q.** Nc1nc([Se])c2ncn(C3OC(CO)C(O)C3O)c2n1 (stereo not given) was tested. Which growth did it give?
**A.** 83.6% (inactive)

From PubChem BioAssay (NCI)
